Sampled rows, rich in hits. Any-hit rate of the full collection: about 14%.
Pf growth 48h: inhibits P. falciparum growth in the first generation, 48 h; P. falciparum luciferase growth in erythrocytes, 48 h; Potency, µM (series often up to 28.7 µM), usual class: inhibitors; hit rate 5.9% among 310,000; AID 504832
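Luminescence readout; reporter = integrated firefly luciferase in P. falciparum. RBC culture at 2% hematocrit, 0.1% parasitemia final, 37 C/5% CO2; decreased signal taken as growth inhibition.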
Sm TGR inh: blocks Schistosoma mansoni thioredoxin glutathione reductase; Q962Y6; purified TGR, DTNB reduction, TNB absorbance 405 nm; Potency, µM (series often up to 114 µM), usual class: inhibitors; hit rate 3% among 360,000; AID 485364; note: nearly all actives have a fitted effect of over 60% in size
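Kinetic colorimetric format: TGR-catalysed, NADPH-driven DTNB reduction monitored via TNB absorbance. Enzyme dispensed at 20 nM; compound exposure 15 min at room temperature before reaction start.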
Pf growth 96h: P. falciparum growth inhibition at 96 hour, primary screen for plastid delayed-death inhibitors | P. falciparum luciferase reporter growth, 96 h | Potency, µM (top dose mostly 28.7 µM), most hits filed as inhibitors | hit rate 6.9% among 320,000
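Plates of compound plus infected erythrocytes (2% hematocrit, 0.05% parasitemia final) incubate 96 hours, 37 C, 5% CO2. Detection reagent added; reduced luminescence from the parasites' luciferase reporter flags inhibition.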
HCMV inh: human cytomegalovirus inhibition; HFF cells, HCMV-luciferase reporter, 72 h; stronger effect = lower value; activity change, negative = inhibition, % at 57.5 µM; hit rate 4.5% among 410,000; AID 1259415; in the data active = activity change below about -60%; inconclusive = no clear call, values can overlap the other calls; inactive = above about -39%
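Inhibition of viral replication was scored as loss of reporter luminescence in HFFs infected with HCMV-luciferase (MOI 1 PFU/cell) for 72 h; compounds tested at 2 doses, normalized to buffer and Salinomycin controls.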
FBPA Giardia inh: inhibitors of Giardia lamblia fructose-1,6-bisphosphate aldolase | purified Giardia FBPA | hit rate 0.71% among 290,000 | Potency, µM (top dose mostly 59.6 µM), most hits filed as inhibitors | AID 2451; note: nearly all actives have a fitted effect of over 55% in size
Target sequence (A8B2U2 whole entry, looked up): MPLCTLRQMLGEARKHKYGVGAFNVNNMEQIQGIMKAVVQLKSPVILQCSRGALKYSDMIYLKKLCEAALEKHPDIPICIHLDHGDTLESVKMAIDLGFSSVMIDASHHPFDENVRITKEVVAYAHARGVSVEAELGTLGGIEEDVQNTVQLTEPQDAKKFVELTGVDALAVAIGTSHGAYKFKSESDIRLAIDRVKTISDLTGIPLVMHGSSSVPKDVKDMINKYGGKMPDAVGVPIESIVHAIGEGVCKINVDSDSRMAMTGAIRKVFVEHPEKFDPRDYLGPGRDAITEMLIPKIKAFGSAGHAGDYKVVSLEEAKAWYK
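40 nM FBPA preincubated 10 min at RT with compound (up to 57.5 uM final), then substrate plus GAPDH/TPI/NAD/arsenate coupling and diaphorase/resazurin added. Fluorescence read after 20 min at RT, 525/598 nm.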
A number is an active result; [ ] = another dose, or the depositor's remark. Unless noted, calls come from the whole dose curve; as a rule, active = well fitted curve in the direction sought with a large enough effect; inconclusive = small, poorly fitted or top-dose-only effect, or another doubt; inactive = no such curve, though single readings can be large; an effect the other way counts as inactive or inconclusive.

Screening Cc1cc(C)c2sc(NNC(=O)c3ccc(S(=O)(=O)N4CCc5ccccc5C4)cc3)nc2c1 returned Pf growth 48h inconclusive, Sm TGR inh inactive, Pf growth 96h 12µM, HCMV inh -106 and FBPA Giardia inh inconclusive.
For CC(=O)Nc1ccc(Nc2nc3c(S(=O)(=O)c4cccc(Cl)c4)nnn3c3ccsc23)cc1 the results were Sm TGR inh inactive and HCMV inh inactive.
For CCOC(=O)c1c(Nc2ccccc2)nnc(-c2ccccc2)c1-c1ccccc1 the results were Sm TGR inh inactive and HCMV inh inactive.
Screening CCc1ccc(S(=O)(=O)NC(=S)NC2CCCCC2)cc1 returned Pf growth 48h inactive, Sm TGR inh 13µM, Pf growth 96h inconclusive, HCMV inh inactive and FBPA Giardia inh inactive.
O=C(Oc1ccc(/C=N/NC(=O)c2ccccc2O)cc1)c1ccccc1 was read as Sm TGR inh inactive, Pf growth 96h 6.57µM, HCMV inh inactive and FBPA Giardia inh inactive.
Cc1ccccc1C(=O)NC1CCN(Cc2nnnn2C2CCCC2)CC1 was read as Pf growth 48h inactive, Sm TGR inh inactive, Pf growth 96h 6.57µM, HCMV inh inactive and FBPA Giardia inh inactive.
`COc1ccc(-n2c(Cc3cccn3C)nnc2SCC(=O)Nc2cccc(Cl)c2)cc1` gave Pf growth 48h inconclusive, Sm TGR inh inconclusive, Pf growth 96h inconclusive, HCMV inh inactive and FBPA Giardia inh inactive.
CN1CCN(S(=O)(=O)c2ccc(NC(=O)c3ccccc3Cl)cc2)CC1 was read as Pf growth 48h inactive, Sm TGR inh inactive, Pf growth 96h inactive, HCMV inh inactive and FBPA Giardia inh inactive.
CCOC(=O)N1CCN(c2cc(=O)n(-c3ccccc3Cl)c(=O)[nH]2)CC1 was read as Pf growth 48h inactive, Sm TGR inh inconclusive, Pf growth 96h inactive, HCMV inh inactive and FBPA Giardia inh inactive.
COC(=O)c1cc(OC)c(OC)cc1NC(=O)c1ccc(C)o1 was read as Sm TGR inh inactive, Pf growth 96h 5.2µM, HCMV inh inactive and FBPA Giardia inh inactive.
For OCCC1CN(CCCc2ccccc2)CCN1Cc1ccccc1 (centres undefined) the results were Pf growth 48h inactive, Sm TGR inh inactive, Pf growth 96h inactive, HCMV inh inactive and FBPA Giardia inh inactive.
Screening Oc1ccccc1-c1n[nH]c(-c2ccccc2O)n1 returned HCMV inh -96.
O=C(c1ccc(S(=O)(=O)N2CCc3ccccc3C2)cc1)N1CCCCC1 was read as Pf growth 48h inconclusive, Sm TGR inh inactive, Pf growth 96h inactive[5.75 µM], HCMV inh -62 and FBPA Giardia inh inactive.
For Cc1cc(CNC(=O)c2cccc([N+](=O)[O-])c2C)c2ccccc2n1 the results were Pf growth 48h inactive, Sm TGR inh inactive, Pf growth 96h inactive, HCMV inh -73 and FBPA Giardia inh inactive.
For COc1ccccc1NC(=O)CSc1c2c(nc3ccccc13)CCC2 the results were Pf growth 48h inactive, Sm TGR inh inactive, Pf growth 96h inactive, HCMV inh inactive and FBPA Giardia inh inactive.
For CCOC(=O)N1C/C(=C\c2ccccc2)C(=O)/C(=C/c2ccccc2)C1 the results were Pf growth 48h 4.7µM, Sm TGR inh inactive, Pf growth 96h inconclusive, HCMV inh -101 and FBPA Giardia inh inactive.
Screening OC(CNCCNc1ncccc1C(F)(F)F)COc1ccc(F)cc1 (centres undefined) returned Pf growth 48h inconclusive, Sm TGR inh inactive, Pf growth 96h inconclusive, HCMV inh inactive and FBPA Giardia inh inactive.
Oc1c(Br)cc(Br)cc1/C=N/Nc1ccc(Cl)nn1 was read as Pf growth 48h inconclusive, Sm TGR inh inactive, Pf growth 96h inconclusive, HCMV inh -97 and FBPA Giardia inh inactive.
COc1ccc(NC(=O)NC2COc3ccccc3C2)c(OC)c1 (centres undefined) was read as Sm TGR inh inactive and HCMV inh inactive.
`CCOC(=O)Cn1nnnc1CN(Cc1ccccc1)Cc1cc2cc(CC)ccc2[nH]c1=O` gave Pf growth 48h inactive, Sm TGR inh inactive, Pf growth 96h 11.7µM, HCMV inh inactive and FBPA Giardia inh inactive.
For Cc1cc(C)cc(-n2ccn(CC(=O)Nc3ccccc3F)c(=O)c2=O)c1 the results were Sm TGR inh inactive and HCMV inh inactive.
Screening Cc1ccc(-c2nc(CS(=O)CC(=O)NCc3ccccc3)c(C)o2)cc1 (centres undefined) returned Sm TGR inh 40µM, Pf growth 96h inactive, HCMV inh inactive and FBPA Giardia inh inactive.
N#Cc1ccc(CS(=O)(=O)c2nnnn2-c2ccccc2)cc1 was read as FBPA Giardia inh inactive.
Cc1cc(Cl)ccc1OCC(=O)Nc1ccccc1C(=O)N1CCOCC1 was read as Pf growth 48h inactive, Sm TGR inh inactive and Pf growth 96h inactive.
For CCOc1ccc(N=C2NC(=O)C(CC(=O)Nc3ccccc3)S2)cc1 (centres undefined) the results were Pf growth 48h 8.3µM, Sm TGR inh inactive, Pf growth 96h inactive, HCMV inh inactive and FBPA Giardia inh inactive.
For COCc1ccc(C(=O)N2CCCC(Nc3ccc(C(C)C)cc3)C2)o1 (centres undefined) the results were Pf growth 48h inconclusive, Sm TGR inh inactive, Pf growth 96h inactive and HCMV inh inactive.
`O=C(Nc1ccccc1)C1=C[C@@H](C2CCCCC2)C[C@@H](OCc2ccc(CO)cc2)O1` gave Pf growth 48h inconclusive, Sm TGR inh inactive, Pf growth 96h inconclusive, HCMV inh -60.1 and FBPA Giardia inh inactive.
For Cc1ccc(N2C(=O)NC(=O)/C(=C\c3cc(C)n(-c4ccc(C(=O)O)cc4)c3C)C2=O)cc1 the results were Pf growth 48h inactive[0.00184 µM], Sm TGR inh inconclusive, Pf growth 96h inactive, HCMV inh inactive and FBPA Giardia inh inactive.
For Cn1c(N2CCCCC2)nc2c1c(=O)[nH]c(=O)n2C the results were Pf growth 48h inactive, Sm TGR inh inactive, Pf growth 96h 10µM, HCMV inh inactive and FBPA Giardia inh inactive.
Screening CCc1ccc(C(=O)Nc2ccc(OC)c(S(=O)(=O)N3CCOCC3)c2)cc1 returned Pf growth 48h inactive, Sm TGR inh inactive, Pf growth 96h inconclusive, HCMV inh -89 and FBPA Giardia inh inactive.
C[C@@H](NC(=O)[C@@H]1Cc2ccccc2CN1C(=O)OC(C)(C)C)C(=O)NC1CCCCC1 was read as Pf growth 48h inconclusive, Sm TGR inh inactive, Pf growth 96h 13.1µM and HCMV inh inactive.
CCOc1ccc(NS(=O)(=O)c2ccc(NC(=O)N3CCCC3)cc2)cc1 was read as Sm TGR inh inactive and HCMV inh inactive.
For COc1cc(C2C3=C(CCCC3=O)Nc3c2c(C)nn3-c2cccc(C)c2)cc(OC)c1O (centres undefined) the results were Pf growth 48h inconclusive, Sm TGR inh 40µM, Pf growth 96h inconclusive, HCMV inh inactive and FBPA Giardia inh inconclusive.
For O=C(NCc1cccnc1)c1ccc(COc2ccccc2Br)cc1 the results were Pf growth 48h inactive[5.75 µM], Sm TGR inh inactive, Pf growth 96h inactive, HCMV inh -76.5 and FBPA Giardia inh inactive.
For O=C(CSc1nccn1Cc1ccc(F)cc1)NCc1ccco1 the results were Sm TGR inh inactive and HCMV inh inactive.

Bioassay records (PubChem BioAssay)
